We go through eight molecules from PubChem BioAssay (NCI).

Holding throughout (assay): NCI-60 one-dose screen, 48 h (100 = growth as untreated, 0 = no growth, -100 = all killed)
Holding throughout (conditions): 10 µM

Assay [1] relates to K-562 leukemia.
For assay [2], the system named is MDA-MB-231 breast.
The test system of assay [3] is RXF 393 renal.
Assay [4] relates to SF-268 CNS.
Assay [5] relates to SF-295 CNS.
Assay [6] relates to SF-539 CNS.
Assay [7] deals with UACC-257 melanoma.
The subject of assay [8] is M14 melanoma.
Assay [9] has as its system HCT-15 colon.
Assay [10] concerns HT29 colon.
Assay [11] concerns SNB-75 CNS.
Assay [12] deals with SNB-19 CNS.
Assay [13] concerns U251 CNS.
In assay [14] the test system is PC-3 prostate.
Assay [15] has as its system SK-MEL-5 melanoma.
The test system of assay [16] is UACC-62 melanoma.
In assay [17] the test system is LOX IMVI melanoma.
Assay [18] has as its system SK-MEL-28 melanoma.
Assay [19] relates to SK-MEL-2 melanoma.

The panel holds about 83,000 compounds, 20% with a hit somewhere; the sample as a whole holds those more often.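 In brief: 96-well plates, 48 h treatment, single concentration, percent growth endpoint.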 Unmarked numbers belong to inactive results. Activity calls are given as the source filed them. The calls were made as follows: active = growth percent below 10; inactive = the rest.

For the molecule `Cc1ccc(-c2nc(/C=C3/C(=O)N(C)c4ccc(F)cc43)c3ccccn23)cc1`, the growth in assay [1] was 107%; in assay [2], 76.5%; in [3] it was 97.9%; in assay [4], 92.1%; in assay [5], 71.3%; in assay [6] it was 94.6%. Moreover, the growth in [7] is 106%; in assay [8], 99.5%; in assay [9] it was 93%; in assay [10], 112%; in assay [11], 87.4%; in assay [12] it was 101%. The growth in assay [13] is 80.8%; in assay [14] it was 113%; in assay [15], 95.6%; in [16], 97.8%; in assay [17], 95.9%; in assay [18], 108%. For the same molecule, in assay [19], the growth was 115%.

As to `CCCCCCCCCCCCCC[n+]1ccc(C(N)=O)cc1`, the growth in [1] is 9.07% (active); in assay [2], -35.3% (active); in [3] it was -52.4% (active); in assay [4], -12.5% (active); in assay [5], -27.8% (active); in [6] it was -3.7% (active). The growth in assay [7] was 9.72% (active); in assay [8], -45.1% (active); in assay [9], 62.6%; in assay [10] it was -28.2% (active); in assay [11] it was -24.8% (active); in assay [12] it was -58.5% (active). For the same molecule, the growth in assay [13] was -100% (active); in [14] it was -23.3% (active); in assay [15], -82.8% (active); in assay [16], 0.667% (active); in [17] it was -48.9% (active); in assay [18], 43.3%. Further, in assay [19], the growth was -32.4% (active).

Turning to `FC(F)(F)c1ccc2nc(-c3nc(-c4ccccc4)n4ccccc34)[nH]c2c1`, the growth in [1] is 82.7%; in [2] it was 22.1%; in assay [3], 94.4%; in assay [4] it was 49.1%; in [5] it was 104%; in assay [6], 35.1%. Also, the growth in assay [7] is 81.7%; in [8], 96%; in assay [9], 60.4%; in [10], 14.7%; in assay [11] it was 66.9%; in assay [12], 116%. For the same molecule, the growth in assay [13] was 59.5%; in assay [14], 39.6%; in assay [15] it was 84.1%; in assay [16], 103%; in assay [17], 20.6%; in assay [18], 98.4%. In addition, the growth in [19] was 81.6%.

Consider `O=C(O)c1ccc(Cl)cc1Nc1ccc(F)cc1`, for which the growth is 75.4% in [1]; 70.4% in assay [2]; 92.7% in assay [3]; 62.4% in assay [4]; 73% in assay [5]; 93.8% in [6]. The growth in assay [7] is 97.6%; in assay [8] it was 77.6%; in assay [9] it was 53.7%; in assay [10], 101%; in assay [11], 83.6%; in assay [12], 87.1%. In addition, the growth in [13] is 52.3%; in assay [14], 83.9%; in assay [15], 102%; in [17], 43.1%; in [18], 86.2%; in assay [19], 93.4%.

On to `COc1ccc(/C(=C2\O[C@@H]([C@H]3COC(C)(C)O3)[C@H]3OC(C)(C)O[C@@H]23)c2cc(OC)c(OC)c(OC)c2)cc1O`, for which the growth is 24.3% in [1]; 43.9% in assay [2]; 81.9% in assay [3]; 36.3% in assay [4]; 85.2% in assay [5]; 9.85% (active) in [6]. For the same molecule, the growth in assay [7] was 107%; in assay [8], 7.95% (active); in assay [9], 26.9%; in [10], 107%; in [11], 6.11% (active); in assay [12] it was 47.4%. For the same molecule, the growth in assay [13] is 46.2%; in assay [14] it was 30.6%; in [15], 59.6%; in [16], 93.2%; in [17] it was 36.9%; in assay [18], 59.6%. Further, in assay [19], the growth was 103%.

Turning to `NC(=O)SCC(=O)Nc1ccc(S(N)(=O)=O)cc1`, the growth in assay [1] is 108%; in assay [2] it was 106%; in assay [3], 99%; in assay [4] it was 106%; in [5], 107%; in assay [6], 100%. The growth in assay [7] is 101%; in assay [8] it was 105%; in assay [9] it was 109%; in assay [10] it was 107%; in assay [11], 96.3%; in [12], 104%. Further, the growth in [13] is 104%; in assay [14] it was 100%; in [15], 102%; in assay [16] it was 89%; in assay [17] it was 97%; in [19], 111%.

With `O=[N+]([O-])c1ccc(Oc2cccnc2)c([N+](=O)[O-])c1`, the growth is 16.1% in [1]; 94% in assay [2]; 63.9% in assay [3]; 97.5% in assay [4]; 104% in assay [5]; 75.7% in [6]. Moreover, the growth is 63.6% in assay [7]; 84.9% in assay [8]; 53.1% in assay [9]; -4.49% (active) in [10]; 87.7% in [11]; 106% in assay [12]. The growth in assay [13] was 85.7%; in assay [14] it was 83.1%; in [15], 79.1%; in assay [17] it was 24.1%; in assay [18], 97.6%.

Consider `O=C(Nc1ccncc1)C(=O)c1cn(S(=O)(=O)c2cccc3ccccc23)c2ccccc12`, for which the growth in [1] was 18.9%; in assay [2], 74.6%; in [3], 89.7%; in assay [4], 107%; in assay [5], 52%; in assay [6], 92.7%. Besides, the growth in [7] is 89%; in [8], 82.7%; in [9], 65.7%; in assay [10], 42.7%; in assay [11] it was 76.5%; in assay [12], 80.5%. The growth in assay [13] was 80.7%; in [14] it was 68.5%; in assay [15] it was 68%; in assay [16] it was 63.7%; in assay [17], 61.5%; in assay [18], 95.3%. Moreover, the growth in [19] is 68.2%.
